Unmarked numbers belong to inactive results. How the calls were made is not given here.

The target of this test is L-lactate dehydrogenase (Plasmodium falciparum (isolate CDC / Honduras)) (UniProt Q27743). Put plainly: PfLDH activity inhibition – cell lysate, 3D7 strain, counter-screen for P. falciparum growth inhibition project (AID 2304).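 Further: 0% = vehicle and 100% = reference inhibitor.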 The conditions noted are these: P. falciparum 3D7 crude extract, LDH APAD/NBT absorbance; at 2 µM; hits give high values.
L-lactate dehydrogenase (Plasmodium falciparum (isolate CDC / Honduras)), sequence (Q27743 whole entry, looked up): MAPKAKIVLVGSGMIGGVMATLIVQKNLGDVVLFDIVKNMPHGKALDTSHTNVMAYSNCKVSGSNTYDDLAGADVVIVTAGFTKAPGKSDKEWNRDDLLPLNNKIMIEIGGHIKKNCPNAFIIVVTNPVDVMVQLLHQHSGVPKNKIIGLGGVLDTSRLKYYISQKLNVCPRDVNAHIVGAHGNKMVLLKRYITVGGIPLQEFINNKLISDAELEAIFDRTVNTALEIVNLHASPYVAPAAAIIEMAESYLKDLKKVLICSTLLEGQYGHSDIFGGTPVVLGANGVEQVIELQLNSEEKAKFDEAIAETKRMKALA
In the case of `Cc1ccccc1Nc1cc(Nc2ccccc2C)c2ccccc2n1`, the inhibition – broadly, the change of the read-out against control, counted positive when it falls – was -1%.

Turning to `CCC[C@@H]([C@@H](CC1CCCCC1)C(=O)N[C@H](C(=O)Nc1nccs1)C(C)(C)SC)N(O)C=O`, the inhibition is 7%. The figure for `CCNc1cc(C(=O)N[C@@H](Cc2ccccc2)[C@H](O)CNC(C)CC(C)C)c(F)c(N2CCCCS2(=O)=O)c1` (stereo not given in full) is 4%; for `CC1SC(=S)NC1C(=O)O` (stereo not given) it is 0%. Consider `O=C(Nc1ccc(-c2nc3ccccc3[nH]2)cc1)c1ccc(S(=O)(=O)N2CCc3ccccc32)cc1`, for which the inhibition was 3%. The value for `C=CCc1c(C(=O)NCC23CC4CC(CC(C4)C2)C3)[nH]c2ccccc2c1=O` was 2%. For `COc1ccc2nccc(NN=Cc3cccc(F)c3)c2c1`, the inhibition was 2%. On to `CN(C)CCC1CCCc2ccc(NC(=O)Nc3cccc(Cl)c3Cl)cc21` (stereo not given), for which the inhibition is 5%. The figure for `O=C(Nc1ccc(Cl)c(C(F)(F)F)c1)NC1CCN(CCCCCNC(=O)[C@@H]2C[C@H]2c2ccc(Cl)c(Cl)c2)CC1` is -1%. The value for `CO/C(=C\C=C\c1cc2cc(Cl)c(Cl)cc2[nH]1)C(=O)NC1CCN(CCNc2ccccc2)CC1` was 1%. The figure for `O=C(Nc1ccc(-c2cccc(-c3nc4ccccc4[nH]3)c2)cc1)Nc1ccc2c(c1)OCO2` is 0%. Turning to `CN1CCN(CC(=O)Nc2ccc(-c3ccc(-c4nc5ccc(C(F)(F)F)cc5[nH]4)cc3)cc2)CC1`, the inhibition was -3%. The value for `O=C(c1cccs1)N1CCN(c2ccc([N+](=O)[O-])c(NC3CC3)c2)CC1` was 2%; that for `CC(C)(C)c1ccccc1SC1=C(O)CC2(CCNCC2)OC1=O` was 2%. The value for `Cc1cc(C)c(C(=O)Nc2ccc3nc(C)cc(N)c3c2)c(C)c1` was 4%; that for `CC(=O)Nc1ccc(CN(Cc2cccc(OC(C)(C)C)c2)Cc2ccc3c(c2)OCCO3)cc1` was 8%. The value for `CC1CCCN(S(=O)(=O)c2ccc(NC(=O)c3cc(-c4ccccc4O)n[nH]3)cc2)C1` (stereo not given) was 3%; that for `CC(=O)c1cccc(NC(=O)NC2CCN(c3ccnc(Nc4ccc(F)cc4)n3)C2)c1` (stereo not given) was -2%; that for `O=C(Nc1ccc(C(=O)OCC(c2ccccc2)c2ccccc2)cc1)N[C@@H](Cc1ccc(O)cc1)C(=O)NC1CCN(Cc2ccc(O)cc2)C1` (stereo not given in full) was 1%.

On to `Nc1ccnc2ccc(OCCCCCCc3ccccc3)cc12`, for which the inhibition was 1%. The value for `COc1ccc(-c2nonc2NC(=O)c2ccc(C(C)(C)C)cc2)cc1OC` was -2%. The figure for `O=C(O)c1ccc2c(c1)N(C(=O)CNCc1ccc(F)cc1)CC(=O)N2CCCc1ccccc1` is 2%; for `O=C(c1ccc([N+](=O)[O-])o1)N1CCC(c2cn(Cc3cccc(F)c3)c3ccccc23)CC1` it is -2%. The figure for `CCN=C1NC2=C(CC(C(C)(C)C)CC2)C2(CCC(C(C)(C)C)CC2)S1` (stereo not given) is 4%. Regarding `O=C(NCCCCN1CCC(c2ccc3c(c2OC(=O)c2ccc(NC(=O)c4ccc(Cl)cc4)cc2)CCCC3)CC1)c1ccc(NC(=O)c2ccc(Cl)cc2)cc1`, the inhibition is -2%. Consider `COc1ccc(C=CC(=O)NC(=O)c2ccccc2OC(=O)c2ccccc2)cc1OC`, for which the inhibition is 5%. The figure for `Cc1cccc(NC(=O)N(Cc2cc3cc(C)cc(C)c3[nH]c2=O)C2CC2)c1` is 2%; for `CCc1cn2c3c(cc(C(=O)N[C@@H](Cc4ccccc4)[C@H](O)CNCCOC)cc13)N(C)S(=O)(=O)CC2` it is -9%.

For `CC(C)(C)c1ccc(CN2CCC(NC(=O)c3ccc(-c4cccc(Cl)c4)s3)CC2)cc1`, the inhibition was 5%. `Cc1cc(N[C@@H](CC(C)C)C(=O)NCc2cccs2)nc(NCCc2cccs2)n1`: the inhibition was -4%.

On to `COC(=O)c1cccc(CNCc2cccc(-c3ccc(-c4nc5c(C)cccc5[nH]4)s3)c2)c1`, for which the inhibition was 1%. `Oc1ccc(-c2ccccc2)cc1CN1CCCCCC1`: the inhibition is 2%. On to `c1cc(CNC2Cc3ccccc3C2)cc(-c2cnc(N3CCNCC3)nc2)c1`, for which the inhibition is -9%.

Turning to `COc1cc(Cc2cnc(N)nc2N)c2ccsc2c1OC`, the inhibition was 0%. For the compound `CC(C)Nc1nc(NCCc2cnc[nH]2)nc(NCc2ccc(Cl)c(Cl)c2)n1`, the inhibition was 7%.

Turning to `COC(=O)C(Cc1ccccc1)C(CSCc1ccc(OC)cc1)C(=O)N[C@@H](C(=O)OC(C)(C)C)c1ccc(C(C)(C)C)cc1` (stereo not given in full), the inhibition was 2%. The figure for `CC[C@H](NC(=O)c1c(CCCN2CCN(c3ccccc3)CC2)c(-c2ccccc2)nc2cc(O)ccc12)c1ccccc1` is 6%. `CC(=O)NC1=NC(C)(C)N(OCCCOc2ccc(Cl)c(Cl)c2)C(NC(C)=O)=N1`: the inhibition was 0%. The value for `CC(CN1CCN(C)CC1)C(=O)Nc1ccc(-c2ccc(-c3nc4ccccc4[nH]3)s2)cc1` (stereo not given) was 4%; that for `CCN(c1cc(C)nc(Nc2ccc(Cl)cc2)n1)[C@H]1CCN(Cc2ccccc2)C1` was 2%.

The values are drawn from PubChem BioAssay.
